Source: PubChem BioAssay (National Center for Advancing Translational Sciences (NCATS))
Most compounds without a hit are left out; they make up all but 1.8% or so of the library.
TrxR1 inh = rat TrxR1 inhibition | O89049 | Potency, µM (highest dose often 114 µM), hits mostly inhibitors | 390,000 tested, 1% active | recombinant rTrxR1, NADPH fluorescence consumption, selenite substrate; note: nearly all actives have a fitted effect of over 65% in size
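Rat TrxR1 (90 nM in the dispensed reagent) was pre-reduced with 400 uM NADPH for 5 min at room temperature, then incubated with compound for 15 min. After 400 uM selenite was added, NADPH fluorescence (Ex 340/Em 450 nm) was followed for 8 min.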
Vif-APOBEC3F blk = inhibitors of Vif-A3F interaction; HeLa A3F-eYFP + Vif (tagged APOBEC3F with the HIV-1 protein that degrades it), YFP fluorescence increase; Potency, µM (doses to about 46.1 µM); 390,000 tested, 0.2% active; AID 602313; note: nearly all actives have a fitted effect of over 65% in size
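HeLa cells stably expressing A3F-eYFP plus Vif, plated and incubated overnight at 37 deg C, then exposed to compounds overnight at 37 deg C. Blocked degradation read as raised yellow fluorescence (Ex 488/Em 500-530).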
TrxR1 substrate = substrates of rat thioredoxin reductase 1; O89049; purified TrxR1 substrate turnover, NADPH consumption readout; Potency, µM (titrated, usually from 114 µM); 390,000 tested, 0.01% active; AID 588456; note: nearly all actives have a fitted effect of over 50% in size
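Rat TrxR1, dispensed at 90 nM, was prereduced with 400 uM NADPH (final) for 5 min at ~22 deg C, then incubated with compound 15 min before 400 uM selenite. A first-read NADPH fluorescence drop versus no-compound background flagged substrates.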
VDR inh = inhibitors of human vitamin D receptor; P11473; Potency, µM, usual class: inhibitors; VDR-SRC2-3 peptide fluorescence polarization, 2 h; 400,000 tested, 0.93% active
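Compounds are added to VDR with labelled SRC2-3 coactivator peptide and held 2 h at room temperature. Inhibition of the VDR–peptide interaction is then read as a change in fluorescence polarization.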
Vif-APOBEC3G blk = Vif-A3G binding inhibition; Q9HC16; HeLa A3G-eYFP + Vif (tagged APOBEC3G with the HIV-1 protein that degrades it), YFP fluorescence, overnight; 410,000 tested, 0.076% active; Potency, µM (titrated, usually from 46.1 µM), most hits filed as inhibitors; note: nearly all actives have a fitted effect of over 60% in size
Target sequence (Q9HC16 whole entry, looked up): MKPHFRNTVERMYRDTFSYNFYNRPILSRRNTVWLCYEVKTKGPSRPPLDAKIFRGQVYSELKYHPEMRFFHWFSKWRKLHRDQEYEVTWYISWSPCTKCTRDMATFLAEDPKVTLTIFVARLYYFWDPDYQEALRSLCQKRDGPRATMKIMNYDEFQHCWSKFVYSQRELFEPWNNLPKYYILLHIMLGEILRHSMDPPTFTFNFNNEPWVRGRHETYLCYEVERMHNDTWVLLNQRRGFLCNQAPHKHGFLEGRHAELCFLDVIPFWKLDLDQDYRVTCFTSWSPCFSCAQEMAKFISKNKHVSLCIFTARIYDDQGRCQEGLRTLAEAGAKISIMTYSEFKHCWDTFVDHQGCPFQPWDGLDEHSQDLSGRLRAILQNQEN
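HeLa cells stably expressing Vif and C-terminally eYFP-tagged A3G, seeded overnight at 37 deg C, then exposed to compound by pintool overnight at 37 deg C. Rise in yellow fluorescence (Ex 488/Em 500-530, Acumen) marks blocked Vif-driven A3G degradation.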
Of the large screens only hits and unclear results are named; the others gave an inactive call; ! = a repeat was not active. Calls come from the whole dose curve; as a rule, active = well fitted curve in the direction sought with a large enough effect; inconclusive = small, poorly fitted or top-dose-only effect, or another doubt; inactive = no such curve, though single readings can be large; an effect the other way counts as inactive or inconclusive.

CC[n+]1ccccc1/C=C1\Sc2ccc(C)cc2N1C	Vif-APOBEC3F blk 22.4µM, Vif-APOBEC3G blk inconclusive
COC(=O)N1CCC[C@@]2(CCN(C(=O)Nc3ccccc3)C2)C1	none (no result: TrxR1 inh, Vif-APOBEC3F blk, TrxR1 substrate, Vif-APOBEC3G blk)
O=C(O)c1ccc2c(ccc3nn(-c4ccc(/C=C/c5ccc(-n6nc7ccc8cc(C(=O)O)ccc8c7n6)cc5[S+](=O)([O-])[O-])c([S+](=O)([O-])[O-])c4)nc32)c1	TrxR1 inh inconclusive (no result: Vif-APOBEC3F blk)
O=C(C1=C(O)C(=O)N(Cc2ccco2)C1c1cccnc1)c1cc2ccccc2o1 (centres undefined)	TrxR1 inh 13µM, VDR inh inconclusive
CN(Cc1ccccc1)c1ccc(/C=C/c2sc3ccccc3[n+]2C)cc1	none (no result: Vif-APOBEC3F blk, VDR inh)
O=C(C1CCN(S(=O)(=O)Cc2ccccc2)CC1)N1CCN(c2cccc(C(F)(F)F)c2)CC1	none
Cc1ccc(-n2ncc(C(=O)N3CCN(C(=O)c4ccco4)CC3)c2C2CCN(C(=O)OC(C)(C)C)CC2)cc1C	TrxR1 inh 28.2µM
CCOC(=O)Cn1nc(N2CCN(c3ccc(F)cc3)CC2)ccc1=O	none
CCOC(=O)C(C)Sc1nc2c(c(=O)[nH]c(=O)n2C)n1Cc1ccc(Cl)cc1 (centres undefined)	VDR inh 89.1µM
COc1ccc2c(c1)CCc1c(C(=O)NCCN3CCOCC3)noc1-2	TrxR1 inh 40µM
O=C(COC(=O)C1CCC(=O)N1)Nc1ccc(Oc2ccccc2)cc1 (centres undefined)	none
COc1ccc(N2CCN(CC(=O)c3ccccc3)CC2)cc1	TrxR1 inh inconclusive, Vif-APOBEC3F blk inconclusive
NC1C(N)C(N)C1N (centres undefined)	none (no result: Vif-APOBEC3F blk, VDR inh, Vif-APOBEC3G blk)
Cc1ccc(/C=C/C(=O)NCc2ccc(S(N)(=O)=O)cc2)o1	TrxR1 inh 15.8µM, VDR inh 89.1µM
CC(=O)C(Sc1nc(N(C)C)nc(N(C)C)n1)C(=O)Nc1ccccc1 (centres undefined)	none
Cc1cc(C)c(NC(=O)Cn2c(=O)n(Cc3ccc(C(=O)NCc4ccco4)cc3)c(=O)c3sccc32)c(C)c1	Vif-APOBEC3F blk inconclusive, Vif-APOBEC3G blk 8.9µM
COCCNC(=S)Nc1ccc(N2CCCCC2)cc1	VDR inh 32µM
CCSc1ncc(Cl)c(C(=O)Nc2sc3c(c2C(=O)OC)CCCC3)n1	none (no result: Vif-APOBEC3F blk, VDR inh)
O=C(Nc1ccc(Cl)cc1)C1CCN(c2nc3ccccc3n3cccc23)CC1	none
CCOc1ccc(N)c(SSc2cc(OCC)ccc2N)c1	VDR inh 10µM
CCOC(=O)c1c(-c2ccc(C)cc2)csc1NC(=O)c1cc(=O)c2cc(C)ccc2o1	VDR inh 28µM (no result: Vif-APOBEC3F blk, Vif-APOBEC3G blk)
CCc1nnc(N/N=C/c2ccc(N3CCC(C)CC3)c([N+](=O)[O-])c2)n1N	VDR inh 17.8µM
O=c1cc(-c2ccccc2Cl)oc2c(NS(=O)(=O)c3cc(Cl)cc(Cl)c3O)ccc(O)c12	VDR inh 32µM
C=CCn1c(SCc2ccccc2)nc2scc(-c3ccc(C)o3)c2c1=O	TrxR1 inh inconclusive
COc1ccc2c(c1)CCc1c(C(=O)N(C)c3ccccc3)noc1-2	TrxR1 inh 79µM
Cc1occc1C(=O)NCc1ccccc1F	TrxR1 inh 10µM
CC(C)CN(CC(C)C)C(=O)c1cc2c(=O)n3ccccc3nc2s1	none
CN1/C(=C/c2cccc[n+]2CCO)Sc2ccccc21	none
[O-][N+](=NC1C=Cc2ccccc21)C1C=Cc2ccccc21 (centres undefined)	none (no result: Vif-APOBEC3F blk, VDR inh)
Cc1cc2c(cc1C)C(=O)C(Br)=C(N)C2=O	TrxR1 inh 50µM, Vif-APOBEC3F blk inconclusive
Cc1ccc(-c2c3c([nH]c(=S)c2C#N)CCCC3)o1	TrxR1 inh 44.7µM, VDR inh inconclusive
O=C(NCCOc1ccccc1)C1Nc2ccc(C(F)(F)F)cc2C2c3ccccc3CC12 (centres undefined)	Vif-APOBEC3G blk inconclusive
COCC(=O)OCC(=O)N1N=C(c2ccc(Cl)cc2)CC1c1ccco1 (centres undefined)	none
CCC(C)C(=O)OC1CCC=C2C=CC(C)C(CCC3CC(O)CC(=O)O3)C21 (centres undefined)	Vif-APOBEC3G blk inconclusive
O=C(Nc1cccc(NC(=O)c2ccc(Br)o2)n1)c1ccc(Br)o1	TrxR1 inh 32µM
CCOC(=O)CNC1CC(=O)N(c2ccc(Br)cc2)C1=O (centres undefined)	TrxR1 inh 28µM
O=C(O)CN1C(=O)/C(=C\c2cccc(OCc3ccccc3)c2)SC1=S	VDR inh 56.2µM
O=C(/C=C/c1ccco1)NCc1ccco1	TrxR1 inh 70.8µM
O=c1[nH]c(/C=C/c2cccc3ccccc23)nc2ccccc12	Vif-APOBEC3F blk 12.6µM, Vif-APOBEC3G blk inconclusive
O=c1c2ccccc2sn1-c1ccc(F)cc1	VDR inh 15.8µM
CC(C)[C@H]1COCCS(=O)(=O)N1Cc1cccc([N+](=O)[O-])c1	none (no result: Vif-APOBEC3F blk, VDR inh)
CN(c1nccc(=O)[nH]1)C1CCN(c2nc3ccccc3n2Cc2ccc(F)cc2)CC1	none (no result: TrxR1 inh, Vif-APOBEC3F blk, TrxR1 substrate, Vif-APOBEC3G blk)
